{"source": "PubChem BioAssay (NCATS)", "note": "Inconclusive results are not listed. A number with no mark means an inactive call. Active and inactive are the calls of the source. Calls come from the whole dose curve; as a rule, active = well fitted curve in the direction sought with a large enough effect; inconclusive = small, poorly fitted or top-dose-only effect, or another doubt; inactive = no such curve, though single readings can be large; an effect the other way counts as inactive or inconclusive. Potency is the fitted concentration of half-maximal effect."}
{"assay": "qHTS of pediatric cancer cell lines to identify multiple opportunities for drug repurposing: Primary screen for NB-EBc1 cells (AID 1347095);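 for activity change, negative = cytotoxic: plate controls were DMSO neutral control for no effect and bortezomib for full effect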", "conditions": "NB-EBc1 neuroblastoma viability, CellTiter-Glo luminescence, 48 h; series mostly up to 46 µM; activity change, negative = cytotoxic: at the top concentration", "method_in_brief": "(§1)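 Plated cells (500-1,000 per well, growth media) were allowed to settle for 5 hours, treated with compound dilutions for 48 hours, then lysed with CellTiter-Glo for 15 min at room temperature before luminescence reading.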", "units": {"activity change, negative = cytotoxic": "%"}}
{"smiles": "CCN(CCCc1ccccc1)CCCc1ccccc1", "activity change, negative = cytotoxic": -1.14}
{"smiles": "COc1c(C)c2c(c(O)c1C/C=C(\\C)CCC(=O)O)C(=O)OC2", "Potency": "29.9 µM (active)"}
{"smiles": "CCCSS/C(CCO)=C(\\C)N(C=O)Cc1cnc(C)nc1N", "Potency": "16.8 µM (active)"}
{"smiles": "COc1cccc2c1C(=O)c1c(O)c3c(c(O)c1C2=O)C[C@@](O)(C(C)=O)C[C@@H]3O[C@H]1C[C@H](N)[C@H](O)[C@H](C)O1", "Potency": "0.0531 µM (active)"}
{"smiles": "COC1=CC(=O)C[C@@H](C)[C@]12Oc1c(Cl)c(OC)cc(OC)c1C2=O", "Potency": "11.9 µM (active)"}
{"smiles": "CC1(C)OC[C@@H](COC(=O)CCc2ccc(OC[C@@H](O)CNCCNC(=O)N3CCOCC3)cc2)O1", "activity change, negative = cytotoxic": 6.33}
{"assay": "qHTS of pediatric cancer cell lines to identify multiple opportunities for drug repurposing: Primary screen for U-2 OS cells (AID 1347096); note: nearly all actives have a fitted effect of over 50% in size;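 for activity change, negative = cytotoxic: plate controls were DMSO wells for no effect and bortezomib positive control wells for full effect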", "conditions": "U-2 OS viability, CellTiter-Glo luminescence, 48 h; series mostly up to 46 µM; activity change, negative = cytotoxic: at the top concentration", "method_in_brief": "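Cells (500-1,000/well) in growth media were settled 5 h at 37 degrees C, then given compounds for 48 h. Viability was read as CellTiter-Glo luminescence. Primary runs used MIPE at 11 points (0.78 nM-46 µM) and NPC at 8 points (0.59 nM-46 µM); follow-ups used 11 points.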"}
{"smiles": "O=C(Nc1ccc(Oc2ccc(Cl)cc2)c(Cl)c1)c1cc(I)cc(I)c1O", "activity change, negative = cytotoxic": "11.8%"}
{"smiles": "COc1ccc(/C=C/C(=O)c2ccc(OC)cc2OC)cc1", "activity change, negative = cytotoxic": "-15.8%"}
{"smiles": "CCOC(=O)[C@H](CCc1ccccc1)N[C@@H](C)C(=O)N1Cc2ccccc2C[C@H]1C(=O)O", "activity change, negative = cytotoxic": "-8.45%"}
{"smiles": "C[C@@H](CN(C)C)CN1c2ccccc2Sc2ccccc21", "activity change, negative = cytotoxic": "-17.2%"}
{"smiles": "O=C(OCC(O)CO)c1ccccc1Nc1ccnc2cc(Cl)ccc12", "note": "(centres undefined)", "activity change, negative = cytotoxic": "-17.3%"}
{"smiles": "C/C=C(/C(=C/C)c1ccc(O)cc1)c1ccc(O)cc1", "activity change, negative = cytotoxic": "-0.332%"}
{"smiles": "Oc1ccc(Cl)c2cccnc12", "activity change, negative = cytotoxic": "-16.8%"}
{"smiles": "CCCCCCCCCCOCC(O)CN", "note": "(centres undefined)", "activity change, negative = cytotoxic": "-20.7%"}
{"smiles": "O=C1OC2(c3ccc(O)cc3Oc3cc(O)ccc32)c2ccccc21", "activity change, negative = cytotoxic": "-3.42%"}
{"smiles": "COc1cc(C(=S)N2CCOCC2)cc(OC)c1OC", "activity change, negative = cytotoxic": "3.58%"}
{"smiles": "CN(C/C=C/c1ccccc1)Cc1cccc2ccccc12", "activity change, negative = cytotoxic": "-12.4%"}
{"smiles": "CC(=O)OCC(=O)[C@@]12OC(C)(C)O[C@@H]1C[C@H]1[C@@H]3C[C@H](F)C4=CC(=O)C=C[C@]4(C)[C@@]3(F)[C@@H](O)C[C@@]12C", "activity change, negative = cytotoxic": "-22.3%"}
{"smiles": "CCn1cc(C(=O)O)c(=O)c2cnc(N3CCCC3)nc21", "activity change, negative = cytotoxic": "4.46% [at 9.22 µM]"}
{"smiles": "CC(C)NC[C@@H](O)COc1cccc2ccccc12", "activity change, negative = cytotoxic": "-4.49%"}
{"smiles": "CCN(CCCc1ccccc1)CCCc1ccccc1", "activity change, negative = cytotoxic": "-3.69%"}
{"smiles": "COc1c(C)c2c(c(O)c1C/C=C(\\C)CCC(=O)O)C(=O)OC2", "activity change, negative = cytotoxic": "5.29%"}
{"smiles": "CC(=O)N/N=C/c1ccc([N+](=O)[O-])o1", "activity change, negative = cytotoxic": "-15.6%"}
{"smiles": "COc1cccc2c1C(=O)c1c(O)c3c(c(O)c1C2=O)C[C@@](O)(C(C)=O)C[C@@H]3O[C@H]1C[C@H](N)[C@H](O)[C@H](C)O1", "Potency": "6.68 µM (active)"}
{"smiles": "COC1=CC(=O)C[C@@H](C)[C@]12Oc1c(Cl)c(OC)cc(OC)c1C2=O", "activity change, negative = cytotoxic": "4.3%"}
{"smiles": "Oc1c(I)cc(I)c2cccnc12", "activity change, negative = cytotoxic": "-20.3%"}
{"smiles": "CC1(C)OC[C@@H](COC(=O)CCc2ccc(OC[C@@H](O)CNCCNC(=O)N3CCOCC3)cc2)O1", "activity change, negative = cytotoxic": "10.8%"}
{"assay": "qHTS of pediatric cancer cell lines to identify multiple opportunities for drug repurposing: Primary screen for Saos-2 cells (AID 1347097); note: nearly all actives have a fitted effect of over 40% in size; for activity change, negative = cytotoxic: % is set by controls: 0 for no effect and ±100 for the full control effect", "conditions": "Saos-2 viability, CellTiter-Glo ATP luminescence, 48 h; series mostly up to 46 µM; activity change, negative = cytotoxic: at the top concentration", "method_in_brief": "as §1"}
{"smiles": "C/C=C/c1ccc(OC)cc1", "activity change, negative = cytotoxic": "34.8%"}
{"smiles": "COc1ccc(/C=C/C(=O)c2ccc(OC)cc2OC)cc1", "Potency": "10.6 µM (active)"}
{"smiles": "OC[C@H]1O[C@@H](n2cnc3c(=S)nc[nH]c32)[C@H](O)[C@@H]1O", "Potency": "15 µM (active)"}
{"smiles": "CC(C)(C)CC(C)(C)c1ccc(O)c(Cc2ccc(Cl)cc2Cl)c1", "Potency": "16.8 µM (active)"}
{"smiles": "CCN(CC)CCOc1ccc(C(O)(Cc2ccc(Cl)cc2)c2ccc(C)cc2)cc1", "note": "(centres undefined)", "Potency": "16.8 µM (active)"}
{"smiles": "CCCCCCCCCCCCCCCC[N+](C)(C)CCN(Cc1ccc(OC)cc1)c1ncccn1", "Potency": "15 µM (active)"}
{"smiles": "O=C(OCC(O)CO)c1ccccc1Nc1ccnc2cc(Cl)ccc12", "note": "(centres undefined)", "Potency": "23.7 µM (active)"}
{"smiles": "C/C=C(/C(=C/C)c1ccc(O)cc1)c1ccc(O)cc1", "Potency": "21.1 µM (active)"}
{"smiles": "c1ccc(-c2ccc(C(c3ccccc3)n3ccnc3)cc2)cc1", "note": "(centres undefined)", "activity change, negative = cytotoxic": "-26.4%"}
{"smiles": "COc1cc2c(cc1OC)C(C(C(=O)N(CCc1ccc(OC)c(OC)c1OC)CCc1ccc(OC)c(OC)c1OC)c1ccccc1)=NCC2", "note": "(centres undefined)", "activity change, negative = cytotoxic": "-17.3%"}
{"smiles": "O=C1OC2(c3ccc(O)cc3Oc3cc(O)ccc32)c2ccccc21", "activity change, negative = cytotoxic": "-9.79%"}
{"smiles": "COc1cc(C(=S)N2CCOCC2)cc(OC)c1OC", "activity change, negative = cytotoxic": "19.4%"}
{"smiles": "CN(C/C=C/c1ccccc1)Cc1cccc2ccccc12", "Potency": "23.7 µM (active)"}
{"smiles": "CCn1cc(C(=O)O)c(=O)c2cnc(N3CCCC3)nc21", "activity change, negative = cytotoxic": "0.0364% [at 9.22 µM]"}
{"smiles": "CCN(CCCc1ccccc1)CCCc1ccccc1", "activity change, negative = cytotoxic": "-26%"}
{"smiles": "COc1cccc2c1C(=O)c1c(O)c3c(c(O)c1C2=O)C[C@@](O)(C(C)=O)C[C@@H]3O[C@H]1C[C@H](N)[C@H](O)[C@H](C)O1", "Potency": "0.266 µM (active)"}
{"smiles": "CC1=C(C(=O)OC(C)C)C(c2cccc([N+](=O)[O-])c2)C(C(=O)OC2CN(C(c3ccccc3)c3ccccc3)C2)=C(N)N1", "note": "(centres undefined)", "Potency": "21.1 µM (active)"}
{"smiles": "O=C(CCN1CCC(c2ccccc2)C1)c1ccc2c(c1)OCCO2", "note": "(centres undefined)", "Potency": "23.7 µM (active)"}
{"smiles": "CC1(C)OC[C@@H](COC(=O)CCc2ccc(OC[C@@H](O)CNCCNC(=O)N3CCOCC3)cc2)O1", "activity change, negative = cytotoxic": "1.39%"}
{"assay": "qHTS of pediatric cancer cell lines to identify multiple opportunities for drug repurposing: Primary screen for SK-N-SH cells (AID 1347098); note: nearly all actives have a fitted effect of over 65% in size;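 for activity change, negative = cytotoxic: DMSO served as neutral control and bortezomib at 2.3 µM as positive control; % is set by controls: 0 for no effect and ±100 for the full control effect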", "conditions": "SK-N-SH viability, CellTiter-Glo luminescence, 48 h; series mostly up to 57 µM; activity change, negative = cytotoxic: at the top concentration", "method_in_brief": "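Cells (500-1,000/well) rested 5 h, then received compounds for 48 h; metabolically active cells were measured by CellTiter-Glo luminescence. Final concentrations spanned up to 46 µM (MIPE, 11-point) or 0.59 nM-46 µM (NPC, 8-point) in primary screens, 11-point in follow-ups.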", "units": {"activity change, negative = cytotoxic": "%"}}
{"smiles": "C/C=C/c1ccc(OC)cc1", "activity change, negative = cytotoxic": -7.49}
{"smiles": "COc1ccc(/C=C/C(=O)c2ccc(OC)cc2OC)cc1", "Potency": "19.4 µM (active)"}
{"smiles": "COc1ccc(CCN2CCC(Nc3nc4ccccc4n3Cc3ccc(F)cc3)CC2)cc1", "Potency": "6.12 µM (active)"}
{"smiles": "CCCCCCCCCCCCCCCC[N+](C)(C)CCN(Cc1ccc(OC)cc1)c1ncccn1", "Potency": "27.3 µM (active)"}
{"smiles": "O=C(OCC(O)CO)c1ccccc1Nc1ccnc2cc(Cl)ccc12", "note": "(centres undefined)", "activity change, negative = cytotoxic": -16.5}
{"smiles": "Oc1ccc(Cl)c2cccnc12", "Potency": "8.64 µM (active)"}
{"smiles": "C#C[C@]1(O)CC[C@H]2[C@@H]3CCc4cc(OC5CCCC5)ccc4[C@H]3CC[C@@]21C", "Potency": "17.2 µM (active)"}
{"smiles": "COc1cc2c(cc1OC)C(C(C(=O)N(CCc1ccc(OC)c(OC)c1OC)CCc1ccc(OC)c(OC)c1OC)c1ccccc1)=NCC2", "note": "(centres undefined)", "activity change, negative = cytotoxic": -10.4}
{"smiles": "O=C1OC2(c3ccc(O)cc3Oc3cc(O)ccc32)c2ccccc21", "activity change, negative = cytotoxic": -24.2}
{"smiles": "COc1cc(C(=S)N2CCOCC2)cc(OC)c1OC", "activity change, negative = cytotoxic": 9.83}
{"smiles": "C=C(CC)C(=O)c1ccc(OCC(=O)O)c(Cl)c1Cl", "Potency": "17.2 µM (active)"}
{"smiles": "CC(=O)OCC(=O)[C@@]12OC(C)(C)O[C@@H]1C[C@H]1[C@@H]3C[C@H](F)C4=CC(=O)C=C[C@]4(C)[C@@]3(F)[C@@H](O)C[C@@]12C", "activity change, negative = cytotoxic": -8.96}
{"smiles": "CC(C)NC[C@@H](O)COc1cccc2ccccc12", "activity change, negative = cytotoxic": -16.4}
{"smiles": "CCOc1ccc2nc3cc(N)ccc3c(N)c2c1", "Potency": "15.4 µM (active)"}
{"smiles": "CNCC[C@@H](Oc1ccccc1C)c1ccccc1", "activity change, negative = cytotoxic": -15.8}
{"smiles": "C#C[C@]1(OC(C)=O)CC[C@H]2[C@@H]3CCC4=C[C@@H](OC(C)=O)CC[C@@H]4[C@H]3CC[C@@]21C", "activity change, negative = cytotoxic": -23.2}
{"smiles": "COc1cccc2c1C(=O)c1c(O)c3c(c(O)c1C2=O)C[C@@](O)(C(C)=O)C[C@@H]3O[C@H]1C[C@H](N)[C@H](O)[C@H](C)O1", "Potency": "0.386 µM (active)"}
{"smiles": "CC1(C)OC[C@@H](COC(=O)CCc2ccc(OC[C@@H](O)CNCCNC(=O)N3CCOCC3)cc2)O1", "activity change, negative = cytotoxic": -5.66}
